Assay results from PubChem BioAssay (NCI).
About 83,000 compounds went through this panel and 20% of them were active in at least one assay; those are over-represented in the sample as a whole.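 Compound tested at a single concentration for 48 hours in 96-well plates; a percent growth value below 10 was scored as active.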 Active and inactive are the calls of the source.

system: UACC-62 melanoma; experiment: NCI-60 one-dose screen, 48 h (100 = growth as untreated, 0 = no growth, -100 = all killed); details: 10 µM unless noted

Row | SMILES | growth
1 | C=C1C(=O)O[C@H]2[C@H]1CC/C(COC(=O)c1cc3cc(OC)ccc3[nH]1)=C\CC[C@@]1(C)O[C@@H]21 | -90.6% (active)
2 | CC[C@]1(O)C[C@@H]2CN(CCc3c([nH]c4ccccc34)[C@@](C(=O)OC)(c3cc4c(cc3OC)N(C)[C@H]3[C@@](O)(C(N)=O)[C@H](O)[C@]5(CC)[C@@H]6C[C@@H]6CN6CC[C@]43[C@@H]65)C2)C1 | 35.7% (inactive)
3 | Cc1nn(-c2ccc(F)cc2)c2ncnc(Nc3ccc(NC(=O)Nc4ccc(Cl)c(C(F)(F)F)c4)cc3)c12 | 11% (inactive)
4 | C#CCOc1ccc2ncnc(N3CCC(NC(=O)CCl)CC3)c2c1 | 72.7% [8.25 µM] (inactive)
5 | CCC(=O)c1ccc(Cl)s1 | 106% (inactive)
6 | O=C1CC[C@H](c2ccc(O)c3c2C(=O)[C@@H]2O[C@@H]2C3=O)c2cccc(O)c21 | 39.4% (inactive)
7 | O=C1/C(=C/c2ccc3c(c2)OCO3)SC(=S)N1CCc1ccc(O)cc1 | 88% (inactive)
8 | Oc1ccccc1-c1nnc(CNc2ccc(Cl)cc2)o1 | 8.19% (active)
9 | Cc1ccc(NC(=O)/C=C/c2ccccc2)c(C(N)=O)c1 | 44.2% (inactive)
10 | CN1CCN(CCCOc2cccc3nc(Nc4ccc(Cl)c(F)c4)ccc23)CC1 | -55.5% (active)
11 | NC1=C(Cl)C(=O)c2ccc(S(N)(=O)=O)cc2C1=O | -88% (active)
12 | O=C1c2cc3c(cc2-c2c1c1ccc(Cl)cc1c(=O)n2CCCN1CCOCC1)OCO3 | 23.6% (inactive)
13 | FC(F)(F)c1nc2c(NCc3ccc(-c4ccccc4)cc3)cccc2[nH]1 | 72.1% (inactive)
14 | OC(c1cc2cc(Cl)c(Cl)cc2c2cc(C(F)(F)F)ccc12)C1CCCCN1 (stereo not given) | -38.4% (active)
15 | O=C(Cc1ccccc1Nc1c(Cl)cccc1Cl)NN1C(=O)/C(=C/c2ccc(Br)cc2)SC1=S | 101% (inactive)
16 | COc1ccc(C2CC(c3ccc(Cl)cc3)=NN2/C=C2\SC(=S)N(NC(=O)Cc3ccccc3Nc3c(Cl)cccc3Cl)C2=O)cc1 (stereo not given) | 63.2% (inactive)
17 | CCOC(=O)c1csc(NC(=O)COc2cccc(/C=C3\CSc4ccccc4C3=O)c2)n1 | 64.4% (inactive)
18 | Cn1cc(-c2nonc2-c2c[nH]c3ccccc23)c2cccnc21 | 41.5% (inactive)
19 | COc1cc(/C=C/c2cc(/C=C/c3ccc(O)c(OC)c3)n(-c3c(C)cccc3C)c(=O)n2)ccc1O | -11.3% (active)
20 | COc1cccc(C2=NN3C(C2)c2cc(Br)cc(OC)c2OC32CCN(Cc3ccccc3)CC2)c1 (stereo not given) | 98.7% (inactive)
21 | CC(C)(C)c1cc(C(C)(C)C)cc(S(=O)(=O)Nc2cc3ccccc3cc2C(=O)NCCN)c1 | 55% (inactive)
22 | Cc1[nH]c(-c2cc(N)ccc2Cl)c2c1C(=O)CCCC2 | 15.7% (inactive)
23 | Cn1cc(C(=O)c2nc(-c3c[nH]c4ccc(Br)cc34)no2)c2cc(F)ccc21 | 78% (inactive)
24 | Cc1[nH]c(-c2ccc3cc[nH]c3c2)c2c1C(=O)CCCC2 | 24.8% (inactive)
25 | O=C1/C(=C(/c2ccccc2)N2CCOCC2)Cc2ccccc21 | 48.6% (inactive)
26 | Cn1c(NCCc2ccc(O)c(O)c2)nc2c1c(=O)n(Cc1ccc(Cl)c(Cl)c1)c(=O)n2C | 73.9% (inactive)

system: LOX IMVI melanoma; experiment: as above; details: 10 µM unless noted

Row | SMILES | growth
27 | CC(C)(C)N1CCC1CN (stereo not given) | 109% (inactive)
28 | C=C1C(=O)O[C@H]2[C@H]1CC/C(COC(=O)c1cc3cc(OC)ccc3[nH]1)=C\CC[C@@]1(C)O[C@@H]21 | -91% (active)
29 | CC[C@]1(O)C[C@@H]2CN(CCc3c([nH]c4ccccc34)[C@@](C(=O)OC)(c3cc4c(cc3OC)N(C)[C@H]3[C@@](O)(C(N)=O)[C@H](O)[C@]5(CC)[C@@H]6C[C@@H]6CN6CC[C@]43[C@@H]65)C2)C1 | 18.3% (inactive)
30 | O=C(N/N=C/c1ccccc1O)c1ccccc1Nc1ccnc(C(F)(F)F)c1 | 7.93% (active)
31 | CC(=O)O[C@H]1[C@@H]2OC(=O)C(CSc3ccccc3)[C@@H]2C[C@H]2O[C@]2(C)CC/C=C(\C)CCC[C@@H]1C (stereo not given in full) | 28.4% (inactive)
32 | C#CCOc1ccc2ncnc(N3CCC(NC(=O)CCl)CC3)c2c1 | 78.1% [8.25 µM] (inactive)
33 | CCC(=O)c1ccc(Cl)s1 | 107% (inactive)
34 | COc1ccc(S(=O)(=O)N2CC3(COC3)C2)cc1NC(=O)c1[nH]c(C)c2c1CCCCC2=O | 17.3% (inactive)
35 | O=C1/C(=C/c2ccc3c(c2)OCO3)SC(=S)N1CCc1ccc(O)cc1 | 91.3% (inactive)
36 | Oc1ccccc1-c1nnc(CNc2ccc(Cl)cc2)o1 | 7.71% (active)
37 | Cc1ccc(OC(=O)c2ccc(Cl)cc2)cc1 | 99.3% (inactive)
38 | O=C(CCCCC(=O)N/N=C\c1ccccc1O)N/N=C\c1ccccc1O | 26.2% (inactive)
39 | Cc1ccc(NC(=O)/C=C/c2ccccc2)c(C(N)=O)c1 | 51.2% (inactive)
40 | CN1CCN(CCCOc2cccc3nc(Nc4ccc(Cl)c(F)c4)ccc23)CC1 | -96.1% (active)
41 | NC1=C(Cl)C(=O)c2ccc(S(N)(=O)=O)cc2C1=O | -85.1% (active)
42 | O=C1c2cc3c(cc2-c2c1c1ccc(Cl)cc1c(=O)n2CCCN1CCOCC1)OCO3 | 26.7% (inactive)
43 | O=C1C=CC(=O)N1c1ccc2c(c1)Cc1cc(F)ccc1-2 | 104% (inactive)

Row | SMILES | growth
44 | OC(c1cc2cc(Cl)c(Cl)cc2c2cc(C(F)(F)F)ccc12)C1CCCCN1 (stereo not given) | -88.2% (active)
45 | Brc1ccc(-c2csc(Nc3ccccn3)n2)cc1 | 214% (inactive)
46 | O=C(Cc1ccccc1Nc1c(Cl)cccc1Cl)NN1C(=O)/C(=C/c2ccc(Br)cc2)SC1=S | 97.5% (inactive)
47 | CCOC(=O)c1csc(NC(=O)COc2cccc(/C=C3\CSc4ccccc4C3=O)c2)n1 | -93.9% (active)
48 | Cn1cc(-c2nonc2-c2c[nH]c3ccccc23)c2cccnc21 | 43% (inactive)
49 | COc1cc(/C=C/c2cc(/C=C/c3ccc(O)c(OC)c3)n(-c3c(C)cccc3C)c(=O)n2)ccc1O | 0.0749% (active)
50 | COc1cccc(C2=NN3C(C2)c2cc(Br)cc(OC)c2OC32CCN(Cc3ccccc3)CC2)c1 (stereo not given) | 94.2% (inactive)
51 | CC(C)(C)c1cc(C(C)(C)C)cc(S(=O)(=O)Nc2cc3ccccc3cc2C(=O)NCCN)c1 | -77.8% (active)
52 | O=C(N(c1ccccc1)c1ccccc1)n1ccc2nc(Cl)nc(Cl)c21 | 72.1% (inactive)
53 | Cc1[nH]c(-c2cc(N)ccc2Cl)c2c1C(=O)CCCC2 | 3.58% (active)
54 | NC(=O)c1cc(Cl)ccc1NC(=O)/C=C/c1ccccc1 | 53.3% (inactive)
55 | Cn1ncc2c(=O)nc3c(-c4ccccc4)n[nH]n3c21 | 115% (inactive)
56 | Cn1cc(C(=O)c2nc(-c3c[nH]c4ccc(Br)cc34)no2)c2cc(F)ccc21 | 95.4% (inactive)
57 | Cc1[nH]c(-c2ccc3cc[nH]c3c2)c2c1C(=O)CCCC2 | 16.2% (inactive)
58 | O=C1/C(=C(/c2ccccc2)N2CCOCC2)Cc2ccccc21 | -58.3% (active)
59 | Cn1c(NCCc2ccc(O)c(O)c2)nc2c1c(=O)n(Cc1ccc(Cl)c(Cl)c1)c(=O)n2C | 86.5% (inactive)
60 | Cc1nn(-c2ccc(F)cc2)c2ncnc(Oc3ccc(NC(=O)Nc4ccc(Cl)c(C(F)(F)F)c4)cc3)c12 | 99.4% (inactive)
